From PubChem
This is a sample that favours compounds with a hit; in the whole collection about 7.6% have one here.
M1 agonist – M1 muscarinic receptor agonism; AID 626; 3% of 64,000 active; CHO-M1 cells, Fluo-4 calcium fluorescence, agonist mode; stronger effect = higher value; B-score at 10 µM;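 active = fluorescence rise, raw or as B-score row- and column-corrected plate score, outside the 99.7% band of its plate's samples, either direction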
PLAP act – activates human placental alkaline phosphatase; P05187; purified PLAP enzyme, luminescent substrate read-out; stronger effect = higher value; activation fold at 20 µM; 1.2% of 96,000 active; in the data active = activation fold above about 2
Cav3 T inh – blocks human Cav3.2 T-type calcium channel | O95180 | Cav3.2-expressing cells, Fluo-4 calcium fluorescence FDSS; stronger effect = lower value | B-score at 10 µM | 4% of 100,000 active | AID 449739;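 active = single-dose well whose peak fluorescence ratio is a statistical outlier from its plate by either plate-standardised score or position-corrected B-score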
Target sequence (O95180 whole entry, looked up): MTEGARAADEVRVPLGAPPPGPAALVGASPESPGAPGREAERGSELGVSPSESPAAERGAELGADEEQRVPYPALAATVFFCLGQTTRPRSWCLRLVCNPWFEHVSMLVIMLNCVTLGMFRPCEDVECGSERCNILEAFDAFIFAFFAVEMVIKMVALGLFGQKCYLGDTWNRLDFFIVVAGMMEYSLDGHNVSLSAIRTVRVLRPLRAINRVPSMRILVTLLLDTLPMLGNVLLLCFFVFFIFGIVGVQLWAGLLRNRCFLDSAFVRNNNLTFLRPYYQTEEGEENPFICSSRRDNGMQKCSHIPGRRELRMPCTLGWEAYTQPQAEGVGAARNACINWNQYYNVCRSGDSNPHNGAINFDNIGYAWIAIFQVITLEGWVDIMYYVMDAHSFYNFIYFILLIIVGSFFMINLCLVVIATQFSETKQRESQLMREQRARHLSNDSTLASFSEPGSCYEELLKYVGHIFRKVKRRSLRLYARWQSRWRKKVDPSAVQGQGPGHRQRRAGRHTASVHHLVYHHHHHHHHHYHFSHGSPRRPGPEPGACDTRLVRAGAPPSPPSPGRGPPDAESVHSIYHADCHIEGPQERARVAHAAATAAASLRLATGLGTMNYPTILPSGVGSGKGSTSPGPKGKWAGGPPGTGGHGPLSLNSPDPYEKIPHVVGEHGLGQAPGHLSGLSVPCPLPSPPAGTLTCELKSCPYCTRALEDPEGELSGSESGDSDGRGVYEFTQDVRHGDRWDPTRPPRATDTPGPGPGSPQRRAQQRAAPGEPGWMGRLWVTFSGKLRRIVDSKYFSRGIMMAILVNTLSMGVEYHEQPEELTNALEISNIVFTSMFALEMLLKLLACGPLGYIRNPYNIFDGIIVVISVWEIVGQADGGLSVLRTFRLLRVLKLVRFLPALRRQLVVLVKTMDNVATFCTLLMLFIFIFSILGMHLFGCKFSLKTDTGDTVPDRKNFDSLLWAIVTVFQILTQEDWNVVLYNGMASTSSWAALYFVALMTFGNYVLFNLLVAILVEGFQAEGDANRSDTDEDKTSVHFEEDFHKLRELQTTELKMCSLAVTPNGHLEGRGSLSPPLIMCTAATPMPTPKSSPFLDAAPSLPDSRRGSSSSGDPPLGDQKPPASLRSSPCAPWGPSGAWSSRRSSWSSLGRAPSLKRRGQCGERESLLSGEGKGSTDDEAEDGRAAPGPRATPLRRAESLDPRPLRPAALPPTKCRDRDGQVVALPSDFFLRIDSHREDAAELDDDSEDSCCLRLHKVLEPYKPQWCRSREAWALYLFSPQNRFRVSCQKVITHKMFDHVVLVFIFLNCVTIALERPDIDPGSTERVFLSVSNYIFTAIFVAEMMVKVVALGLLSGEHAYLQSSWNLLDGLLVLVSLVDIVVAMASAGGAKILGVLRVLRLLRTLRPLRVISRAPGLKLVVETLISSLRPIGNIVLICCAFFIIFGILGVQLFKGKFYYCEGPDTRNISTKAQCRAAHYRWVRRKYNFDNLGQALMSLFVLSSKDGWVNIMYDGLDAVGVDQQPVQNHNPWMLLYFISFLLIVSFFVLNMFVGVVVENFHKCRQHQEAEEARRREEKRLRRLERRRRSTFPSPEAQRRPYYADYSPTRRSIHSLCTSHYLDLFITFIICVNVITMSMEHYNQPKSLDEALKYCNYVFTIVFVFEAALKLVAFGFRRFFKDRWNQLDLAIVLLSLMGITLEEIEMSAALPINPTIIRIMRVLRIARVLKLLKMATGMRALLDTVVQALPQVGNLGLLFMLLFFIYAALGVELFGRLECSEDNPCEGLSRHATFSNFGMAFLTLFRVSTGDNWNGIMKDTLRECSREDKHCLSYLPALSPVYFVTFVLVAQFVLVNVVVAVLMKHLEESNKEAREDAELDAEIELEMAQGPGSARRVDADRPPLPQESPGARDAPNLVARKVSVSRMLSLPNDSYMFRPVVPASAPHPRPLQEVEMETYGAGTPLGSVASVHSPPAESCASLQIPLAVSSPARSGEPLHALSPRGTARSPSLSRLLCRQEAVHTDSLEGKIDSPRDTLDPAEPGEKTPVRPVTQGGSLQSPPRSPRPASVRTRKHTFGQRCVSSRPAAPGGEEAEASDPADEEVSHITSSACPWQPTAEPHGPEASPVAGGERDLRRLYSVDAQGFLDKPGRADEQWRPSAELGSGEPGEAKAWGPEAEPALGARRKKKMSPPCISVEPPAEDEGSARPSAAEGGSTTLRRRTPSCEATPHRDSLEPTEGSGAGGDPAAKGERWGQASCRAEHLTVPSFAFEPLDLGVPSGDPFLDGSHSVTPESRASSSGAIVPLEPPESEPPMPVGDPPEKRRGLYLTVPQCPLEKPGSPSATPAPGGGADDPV
M1 antagonist – antagonists of rat M1 muscarinic receptor. P08482. CHO-M1 cells, Fluo-4 calcium, ACh EC80 antagonist mode; stronger effect = lower value. B-score at 10 µM. 3.4% of 64,000 active. AID 628;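 active = calcium fluorescence response, raw or row-and-column corrected B-score, differing from the plate sample mean either way at a set confidence level, mostly lower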
Numbers without * were called inactive; nt = not tested or not shown.

SMILES	M1 agonist	PLAP act	Cav3 T inh	M1 antagonist
O=C(O)CCC(=O)Nc1ccccc1C(=O)NCc1ccco1	nt	nt	-0.084	nt
Cc1ccc(C)c(NS(=O)(=O)c2cc(C(=O)NCCC3=CCCCC3)ccc2C)c1	nt	1.2	-1.9	nt
CCN(CC)S(=O)(=O)c1ccc(C(=O)NCCSc2c[nH]c3ccccc23)cc1	nt	nt	-4.6*	nt
COc1cccc(C(=O)NC(Cc2ccccc2)c2ccc3c(c2)OCCCO3)c1 (centres undefined)	nt	1.1	-0.89	nt
COc1ccc(Nc2ccc3nnc(-c4ccc(Br)cc4)n3n2)cc1	nt	0.9	-0.097	nt
Cc1csc(SCC(=O)Nc2ccccn2)n1	-0.78	0.9	-0.34	0.19
Cc1ccc(C2=N/C(=C\N3CCCCC3)C(=O)O2)cc1	nt	1.8	0.59	nt
N#CC(C(=O)NC1CCCCC1)c1nc2ccccc2nc1N1CCCCC1 (centres undefined)	49*	nt	nt	-1
Fc1ccc(OCCCCCCN2CCCC2)cc1	nt	1.1	0.98	nt
N#C/C(Cn1c[n+](NC(=O)Nc2ccccc2)cn1)=N/O	-0.39	0.9	-0.0032	-0.0041
CCCCOC(=O)Nc1cc(Cl)ccc1C	nt	1.1	-1.8	nt
O=C(c1nn2cccnc2c1Cl)N1CCN(c2ccccc2)CC1	-0.21	nt	0.66	0.35
Cc1cc(NC(=O)COC(=O)C(Nc2ccc(C(F)(F)F)cc2Cl)C(C)C)no1 (centres undefined)	-0.075	0.9	-4.5*	-0.49
N#CC(c1ccccc1)(c1ncc(C(F)(F)F)cc1Cl)N1CCOCC1 (centres undefined)	nt	1.3	nt	nt
Cc1ccc(CC(=O)Nc2nc3c(s2)CCCC3)cc1	nt	0.7	-5.2*	nt
Cc1ccc(C)c(N(CC(=O)NC2CCCC2)C(=O)c2oc(C(C)(C)C)cc2C)c1	nt	1.6	-4.8*	nt
O=C(NCCn1ccc2ccccc21)c1ccc(S(=O)(=O)N2CCOCC2)cc1	-0.57	1	0.22	0.48
Cc1nc2nc(SCC(N)=O)[nH]c2cc1Br	-0.66	2.2*	nt	0.59
CC1(C)CC(NC(=O)C23CCC(C)(/C(=N/O)C2)C3(C)C)CC(C)(C)N1 (centres undefined)	-0.7	1.1	0.28	-0.37
Cc1sc2nc(CN3CCCC3)nc(N3CCC(C(N)=O)CC3)c2c1C	nt	2*	0.0061	nt
Cc1cc(C(=O)CSc2nnc(-c3ccco3)o2)c(C)n1CC1COc2ccccc2O1 (centres undefined)	0.0095	1.6	-3.7	-0.092
CC1Sc2ccccc2N(CC(=O)N(C(C)C)C(C)C)C1=O (centres undefined)	nt	1	0.059	nt
COC(=O)CC1SC(=O)NC1=Nc1cccc(C)c1 (centres undefined)	nt	0.8	0.23	nt
COc1cccc(C(=O)Oc2c(CN3CCOCC3)cc(Cl)c3cccnc23)c1	nt	2.6*	-0.88	nt
Cc1cc(C)n2nc(SCc3cc(=O)oc4ccc5ccccc5c34)nc2n1	nt	1	nt	nt
SMILES	M1 agonist	PLAP act	Cav3 T inh	M1 antagonist
CCOCCCNC(=S)N1C2CCC1CC(NC(=O)NC13CC4CC(CC(C4)C1)C3)C2 (centres undefined)	nt	1.7	0.8	nt
Cn1c(SCC(=O)NCc2ccco2)nnc1-c1cccs1	0.024	1	-0.32	2.3*
CCCS(=O)(=O)N1CCCC(c2nc(-c3cccc(OC)c3)no2)C1 (centres undefined)	4.6	1.7	-4*	1
O=C(c1cc2ccccc2oc1=O)N1CCN(Cc2ccc3c(c2)OCO3)CC1	0.13	1.5	nt	-0.65
CN(C)c1oc(-c2cccs2)nc1C#N	-0.72	0.9	nt	-0.041
CC(C)NC(=O)C1CCN(C(=O)c2cc3sccc3n2Cc2ccc(F)cc2)CC1	-0.36	1.1	-0.45	-0.68
CC1(OC(=O)CCc2ccccc2)C(=O)C=C2C=C(C3CC3)OC=C2C1=O (centres undefined)	nt	nt	0.035	nt
CC(C)CN(CC(C)C)C(=O)Cc1coc2ccc3ccccc3c12	nt	1.1	-4.9*	nt
CC(C)Cc1cc(C(=O)N2N=C(C(F)F)CC2(O)C(F)F)c2ccccc2n1 (centres undefined)	nt	nt	-7*	nt
Cc1ccc(S(=O)(=O)C2(C(=O)N3CCN(C4CCCCC4)CC3)CC2)cc1	-0.18	nt	-5.2*	-0.032
CCC1(CC)Cc2ccccc2C(Nc2c(C)n(C)n(-c3ccccc3)c2=O)=N1	nt	2*	0.18	nt
CCN1C(=O)N(c2ccc(Cl)cc2)C(C)=CC1(C)C	nt	1	0.92	nt
CCCN(CCO)Cc1ccc(Cl)c(Cl)c1	-0.48	0.9	0.19	0.22
Cc1ccc(C2CC2C(=O)NNC(=S)Nc2cccc(C)c2)cc1 (centres undefined)	nt	nt	-8.7*	nt
Cc1cc2nc(CCN(C(=S)NCC(C)C)C3CCCC3)[nH]c2cc1C	nt	2.4*	-4.3*	nt
COc1cccc(N(C(=O)Cn2nnc(-c3ccc(C)cc3)n2)C(C(=O)NC(C)(C)C)c2c[nH]c3ccccc23)c1 (centres undefined)	nt	1.4	-5.6*	nt
Cc1ccc(-c2cc(C(=O)N/N=C/c3ccco3)[nH]n2)cc1	nt	2.2*	nt	nt
Cn1c2ccc(F)cc2c2ncn(Cc3ccco3)c(=O)c21	nt	0.9	0.16	nt
C=CCc1ccc(OCC(O)COc2ccc(CC=C)cc2OC)c(OC)c1	nt	2*	-8.9*	nt
O=C(OCc1ccccc1)N1CCOCCOCCN(C(=O)OCc2ccccc2)CCOCCOCC1	nt	1.4	-2	nt
Clc1ccc(OCc2nnc(SCc3nc4ccccc4[nH]3)n2Cc2ccco2)cc1	-0.89	1.4	-8.5*	0.11
CS(=O)(=O)Nc1nc2n(n1)C(c1ccccc1)C=C(c1ccc(Br)cc1)N2 (centres undefined)	nt	1.5	nt	nt
COC(=O)c1ccc(Cn2cnc3c(cnn3-c3ccc(Cl)cc3)c2=O)o1	2.8	nt	nt	-0.039
Cc1ccc(C(O)c2nc3ccccc3n2C(C)C)cc1 (centres undefined)	0.037	2.6*	nt	-0.57
O=C(NN=C1c2ccccc2-c2ccccc21)c1ccccc1Br	nt	1.1	-4*	nt
SMILES	M1 agonist	PLAP act	Cav3 T inh	M1 antagonist
CCCc1[nH]n(-c2nc3ccccc3s2)c(=O)c1C=NCC(C)C	nt	2.1*	-0.61	nt
O=C(CN1C(=O)C2CC=CCC2C1=O)Nc1nnc(SCc2ccc(Cl)cc2)s1 (centres undefined)	nt	1.3	-4.5*	nt
CCc1nc(C)cn1S(=O)(=O)c1cc(C)c(OC)c(C)c1C	nt	1.4	0.33	nt
CC(C(=O)NC1CCCC1)N(C(=O)c1ccc(-c2ccccc2)[nH]1)c1ccccc1F (centres undefined)	nt	1.2	-6*	nt
CN=C1SC(CC(=O)Nc2cc(Cl)ccc2Cl)C(=O)N1C (centres undefined)	-0.87	1.4	1.3	-0.023
Cc1cc2c3c(c1)C1(SCC(=O)N1c1ccc(F)cc1)C(=O)N3C(C)(C)CC2C (centres undefined)	nt	1.7	-3.4*	nt
CCC1=Nc2cc(C(=O)NCCCOC)ccc2Sc2ccccc21	nt	2*	-0.33	nt
